From PubChem BioAssay AID686979 (National Center for Advancing Translational Sciences (NCATS), 2013)
In all, about 420,000 compounds went through this assay and about 50,000 (12%) were called active. Roughly 26% stayed inconclusive and do not appear here. This is one part of a sample in which actives are shown more often than they occur. Values without a mark were called inactive. The call rests on the fitted dose curve; in most records, active means well fitted inhibition curve with a large enough effect; inconclusive means small, poorly fitted or top-dose-only effect; inactive means flat fitted curve, though single readings scatter.

Test: qHTS for Inhibitors of human tyrosyl-DNA phosphodiesterase 1 (TDP1): qHTS in cells in presence of CPT; further: nearly all actives have a fitted effect of over 55% in size
Conditions: chicken DT40 Tdp1-/-;hTDP1 cells + 20 nM CPT, ATP luminescence, 48 h; series mostly up to 46.2 µM; activity change, negative = growth inhibition: at the top concentration
Procedure, shortened: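 Chicken DT40 Tdp1-/- cells complemented with human TDP1, 400 cells/well, exposed to compounds plus 20 nM camptothecin for at least 48 h at 37 C; viability read as ATP content by CellTiter-Glo luminescence.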
On the % scale 0 is the no-effect control and ±100 the full control effect; potency means the concentration at half of the fitted maximal effect.

| SMILES | activity change, negative = growth inhibition | Potency |
| --- | --- | --- |
| O=[N+]([O-])c1cc(S(=O)(=O)NCCc2ccccn2)ccc1Cl | -4.48% | – |
| COc1cc(COCC(O)CN2CCN(Cc3ccc4c(c3)OCO4)CC2)cc(OC)c1OC (stereo not given) | -5.21% | – |
| Cc1ccc(C(=O)Nc2nnc(-c3ccncc3)s2)o1 | -12.2% | – |
| CC(=O)Nc1c2c(nn1-c1ccc(C)cc1C)CS(=O)C2 (stereo not given) | 7.09% | – |
| O=C(Nc1ccc2c(c1)OCO2)C1CC(c2c(F)cccc2Cl)=NO1 (stereo not given) | -29.9% | – |
| CCc1ccc(-n2nnc(-c3nc(-c4ccccc4)no3)c2C)cc1 | -18.1% | – |
| Cc1cccc(N(C)C(=O)CS(=O)(=O)c2cccc3nsnc23)c1 | -6.53% | – |
| N#Cc1cccc(NC(=O)CN2CCCCCC2)c1 | 40.9% | – |
| COc1ccc(OC)c(-n2nnc3c(sc4nc(C)c(Br)c(C)c43)c2=O)c1 | -1.52% | – |
| Cc1nn(C)c(Oc2ccc(Cl)cc2)c1C=O | -2.66% | – |
| CC(=O)N1CCN(C(=O)C2(NC(=O)Nc3ccc(C)cc3)CCCCC2)CC1 | 14.9% | – |
| CC1=C(C(=O)N2CCOCC2)CC(CC(=O)NCc2cccs2)C(=O)N1CCCN1CCCC1=O (stereo not given) | 0.543% | – |
| CC(C)CC1C(=O)N(Cc2cn(Cc3ccco3)nn2)CCS(=O)(=O)N1Cc1ccc(-c2ccc(Cl)c(Cl)c2)cc1 (stereo not given) | – | 18.4 µM (active) |
| COc1cccc(NC(=O)c2ccc(Cn3cc([N+](=O)[O-])cn3)o2)c1 | -21.4% | – |
| Cc1cc(Oc2ccccc2)nc(N2CCOCC2)n1 | -11.7% | – |
| CCOC(=O)C1=C(c2ccc(OC)cc2)C(=O)c2ccccc2C1=O | – | 1.16 µM (active) |
| Cc1cccc(OCCC(=O)Nc2ccccc2C(N)=O)c1 | – | 9.2 µM (active) |
| S=C(NCc1ccc(Cl)cc1)NC1CCCCC1 | -20.8% | – |
| CC(C=Cc1ccccc1)=NNS(=O)(=O)c1ccc([N+](=O)[O-])cc1 | -30.1% | – |
| COc1ccc(N)cc1NC(=O)CN1CCOCC1 | -5.1% | – |
| N/C(=N\OC(=O)/C=C/c1ccccc1)c1ccc(Br)cc1 | 9.3% | – |
| Cc1nnc(Sc2nc3c(c(=O)[nH]c(=O)n3C)n2Cc2ccccc2)s1 | 0.541% | – |
| CN(C)c1ccc2c(=O)[nH][nH]c(=O)c2c1 | 8.58% | – |
| CN1CCN(C(=O)c2ccc(NC(=O)c3ccc(Br)o3)cc2)CC1 | 7.4% | – |
| C[C@H](NC(=O)c1nc[nH]c1C(=O)N[C@@H](C)C(=O)OC(C)(C)C)C(=O)OC(C)(C)C | -25.7% | – |

| SMILES | activity change, negative = growth inhibition | Potency |
| --- | --- | --- |
| CCN1C[C@@H]2[C@@H]3C(=O)N(Cc4ccccc4)C(=O)[C@@H]3[C@](C)(C1=O)N2C(=O)c1ccc(C(C)(C)C)cc1 | -20.1% | – |
| CN(C(=O)COC(=O)CNC(=O)C12CC3CC(CC(C3)C1)C2)c1ccccc1 | -8.7% | – |
| COc1cc(NC(=S)NCc2ccco2)c(OC)cc1Cl | -1.65% | – |
| O=C(COC(=O)c1cc2c(s1)CCCC2)NCc1ccccc1Cl | -21.5% | – |
| COc1cccc(CN(C)CC(=O)NCc2ccccc2Cl)c1OC | -23.4% | – |
| CCCCN1C(=O)/C(=C(/C#N)C(N)=O)c2ccccc21 | -25.4% | – |
| COC(=O)c1ccc(/C=C/c2c(-c3ccc(OC)cc3)sc3ccccc23)cc1 | – | 14.6 µM (active) |
| Cn1c(=O)c2c(nc(N/N=C/c3cccs3)n2Cc2ccc(Br)cc2)n(C)c1=O | – | 20.6 µM (active) |
| Cn1cc(/C=C/c2nc3ccccc3c(=O)n2-c2cccc([N+](=O)[O-])c2)c2ccccc21 | -9.1% | – |
| COc1ccc(NC(=O)N(C)C[C@@H]2OCc3cn(nn3)CCCC(=O)N([C@H](C)CO)C[C@H]2C)c(OC)c1 | -5.76% | – |
| Cn1ccnc1-c1nnn(-c2ccc(F)cc2)n1 | -4.66% | – |
| CC(=O)c1cccc(OCC(=O)OCC(=O)Nc2cc(S(=O)(=O)N3CCCCC3)ccc2C)c1 | -0.0276% | – |
| Cc1cc(NC(=O)/C=C/C(=O)N(CC(=O)NC2CCCC2)c2ccc(F)cc2)no1 | 8.35% | – |
| CCN(CC)CCNS(=O)(=O)c1ccc(/C=C/C(=O)O)cc1 | -6.79% | – |
| Cc1ccc(C(C)C)c(OCCSc2nc3ccccc3n2CC(=O)O)c1 | -6.59% | – |
| Cc1noc(NS(=O)(=O)c2ccc(NC(=O)c3oc4ccc(F)cc4c3C)cc2)c1C | -14.1% | – |
| O=C(c1cccc(Br)c1)N1CCN(C2=NS(=O)(=O)c3ccccc32)CC1 | 3.46% | – |
| Cc1ccccc1C#CC1=CC(=O)CC(C)(C)C1 | – | 20.6 µM (active) |
| Cc1ccc2oc(=O)c3cnn(CC(=O)NCc4ccccc4Cl)c3c2c1 | 13.6% | – |
| CCN(CC)C(=O)C1=C(C)N(Cc2ccc(F)cc2)C(=O)C(CC(=O)NC2CCCC2)C1 (stereo not given) | -16.9% | – |
| COc1cccc(NC(=O)Cn2c3ccc(F)cc3c3nc4n(c(=O)c32)CCS4)c1 | -6.67% | – |
| O=C(C1CCC(Cn2c(=O)c3sccc3n(Cc3ccccc3F)c2=O)CC1)N1CCCCC1 (stereo not given) | – | 23.1 µM (active) |
| S=c1[nH]nc(-c2ccncc2)n1/N=C/c1ccccc1Cl | 2% | – |
| Cc1ccc(O)c(/C=N/NC(=O)COc2ccc3c(C)cc(=O)oc3c2)c1 | – | 20.6 µM (active) |
| CN(Cc1ccccc1)c1ccc(-c2nc(-c3ccccc3)no2)cc1[N+](=O)[O-] | -15.3% | – |
